Values joined by “and” are separate entries in the source; they are usually repeats but may differ in a detail not shown here. Identical values can stand only once. Records with an inconclusive call do not appear. Entries that show only a call come without a potency. Some structures have more than one record in an assay (separate samples or runs), and their calls can disagree. Active and inactive are the calls of the source. Unless noted, calls come from the whole dose curve; as a rule, active = well fitted curve in the direction sought with a large enough effect; inconclusive = small, poorly fitted or top-dose-only effect, or another doubt; inactive = no such curve, though single readings can be large; an effect the other way counts as inactive or inconclusive.
Tests used:
[1] = Primary qHTS for small molecule stabilizers of the endoplasmic reticulum resident proteome: Secreted ER Calcium Modulated Protein (SERCaMP) assay (AID 1508630); conditions: SH-SY5Y GLuc-SERCaMP (Gaussia luciferase released on ER calcium loss) secretion, thapsigargin, luminescence; series mostly up to 38.4 µM
In short: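 The SH-SY5Y reporter protocol was run at 3 concentrations up to 38.3 uM (primary) or 11 concentrations (follow-up): 16 h compound, 100 nM thapsigargin for 4 h, then extracellular luciferase luminescence.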

[2] = Cytotoxicity counterscreen for inhibitors of SARS-CoV-2 cell entry (AID 1645845; calls by dose curve; note: nearly all actives have a fitted effect of over 50% in size); conditions: cell viability (SARS-CoV-2 entry assay cells); series mostly up to 57.1 µM
In short: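 After a 15 min room-temperature ATPLite 1step step, luminescence reflected ATP remaining in HEK293-ACE2 cells exposed to compound for 1 h plus 48 h at 37 C, with percent activity set by cell and no-cell controls.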

[3] = Primary qHTS to identify inhibitors of SARS-CoV-2 cell entry (AID 1645846; calls by dose curve; note: nearly all actives have a fitted effect of over 45% in size; note: potency is the fitted concentration of half-maximal effect); conditions: SARS-CoV-2 pseudovirus cell entry assay, luminescence; activity change, negative = inhibition: at 57.1 µM (top of the series) unless noted; series mostly up to 57.1 µM
In short: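 Data are normalized to wells receiving SARS-CoV-2-S pseudoparticles and those given bald particles. Entry signal was luciferase luminescence in stable hACE2 Expi293F cells, 48 hr post-infection, after 1 hr compound pretreatment.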

[4] = Primary qHTS for inhibitors of nuclear receptor binding SET domain protein 2 (NSD2) in an isogenic RCH-ACV NSD2 p.E1099K mutant (9B) (AID 1645876); conditions: RCH-ACV NSD2 E1099K (9B) viability, CellTiter-Glo, 72 h; series mostly up to 44.9 µM; note: nearly all actives have a fitted effect of over 70% in size; note: potency is the fitted concentration of half-maximal effect
[5] = Primary qHTS for inhibitors of nuclear receptor binding SET domain protein 2 (NSD2) in an RCH-ACV wild type WT cells (2C) (AID 1645877); conditions: RCH-ACV (leukaemia line) NSD2 WT (2C) viability, CellTiter-Glo, 72 h; series mostly up to 44.9 µM; note: nearly all actives have a fitted effect of over 70% in size; note: potency is the fitted concentration of half-maximal effect
Papain (Carica papaya) = Papain (Carica papaya) (UniProt P00784); assay: Primary qHTS assay for inhibitors of the protease papain (AID 1645873); conditions: papain Z-FR-AMC cleavage, AMC fluorescence; series mostly up to 49.8 µM;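 note: papain turnover of Z-FR-AMC read as the AMC fluorescence gain over 10 min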; note: potency is the fitted concentration of half-maximal effect
[6] = target: Catechol O-methyltransferase (Homo sapiens) (UniProt P21964); assay: Confirmatory Screen for Target Class Profiling of Small Molecule Inhibitors of Methyltransferases (AID 1745852; calls by dose curve); conditions: MTase-Glo luminescence, SAH detection, recombinant enzyme; measured here: COMT max response; stronger effect = lower value
[7] = target: Guanidinoacetate N-methyltransferase (Homo sapiens) (UniProt Q14353); assay: as above; conditions: MTase-Glo luminescence, SAH detection, recombinant enzyme; activity change, negative = inhibition: at 57.3 µM (top of the series)
[8] = target: Nicotinamide N-methyltransferase (Homo sapiens) (UniProt P40261); assay: as above; conditions: MTase-Glo luminescence, SAH detection, recombinant enzyme; measured here: NNMT max response; stronger effect = lower value
[9] = target: Phenylethanolamine N-methyltransferase (Homo sapiens) (UniProt P11086); assay: as above; conditions: MTase-Glo luminescence, SAH detection, recombinant enzyme; measured here: PNMT max response; stronger effect = lower value
[10] = target: Cytochrome P450 2D6 (Homo sapiens) (UniProt P10635); assay: Cytochrome P450 family 2 subfamily D member 6 (CYP2D6) small molecule antagonists: luciferase biochemical (cell-free) qHTS assay (AID 1645840; active = well fitted curve in the direction sought with a large enough effect in the repeat runs; an effect the other way counts as inactive or inconclusive; note: potency is the fitted concentration of half-maximal effect; nearly all actives have a fitted effect of over 55% in size); conditions: P450-Glo CYP2D6 enzyme, luciferin luminescence, 1 h; series mostly up to 57.4 µM
In short: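 P450-Glo CYP2D6 system: proluciferin substrate converted by enzyme to luciferin, read by luminescence proportional to activity. Enzyme-substrate mix with compound 10 min at room temperature, then NADPH regeneration 1 h before detection reagent.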

[11] = target: Cytochrome P450 2C9 (Homo sapiens) (UniProt P11712); assay: Cytochrome P450 family 2 subfamily C member 9 (CYP2C9) small molecule antagonists: luciferase biochemical (cell-free) qHTS assay (AID 1645842; active = well fitted curve in the direction sought with a large enough effect in the repeat runs; an effect the other way counts as inactive or inconclusive; note: potency is the fitted concentration of half-maximal effect; nearly all actives have a fitted effect of over 55% in size); conditions: P450-Glo CYP2C9 enzyme assay, luciferin luminescence; series mostly up to 57.4 µM
In short: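 P450-Glo CYP2C9 system: proluciferin substrate with enzyme in mix containing 0.4% BSA, 10 min at room temperature, then NADPH regeneration solution added and incubated 1 h at 37C. Detection reagent stopped reaction; luminescence read after 20 min as RLU.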

Sequence of Papain (Carica papaya) (P00784 whole entry, looked up): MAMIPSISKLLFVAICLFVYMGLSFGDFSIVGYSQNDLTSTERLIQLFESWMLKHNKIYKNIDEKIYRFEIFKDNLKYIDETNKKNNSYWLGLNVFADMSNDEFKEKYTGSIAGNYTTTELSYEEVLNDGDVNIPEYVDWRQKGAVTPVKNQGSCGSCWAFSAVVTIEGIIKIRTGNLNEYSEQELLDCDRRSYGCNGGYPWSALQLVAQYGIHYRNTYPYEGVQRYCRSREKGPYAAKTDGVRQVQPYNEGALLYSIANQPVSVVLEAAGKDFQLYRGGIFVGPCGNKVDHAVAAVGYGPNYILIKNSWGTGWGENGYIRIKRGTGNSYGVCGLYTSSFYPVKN
Sequence of Catechol O-methyltransferase (Homo sapiens) (P21964 whole entry, looked up): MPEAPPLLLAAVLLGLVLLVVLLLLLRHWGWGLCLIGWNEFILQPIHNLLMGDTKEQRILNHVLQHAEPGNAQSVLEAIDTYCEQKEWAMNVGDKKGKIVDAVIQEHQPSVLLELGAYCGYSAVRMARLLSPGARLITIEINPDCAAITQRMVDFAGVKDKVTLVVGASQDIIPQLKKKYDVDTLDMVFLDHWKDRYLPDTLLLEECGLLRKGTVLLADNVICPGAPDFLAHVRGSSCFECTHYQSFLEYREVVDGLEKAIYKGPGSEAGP
Sequence of Nicotinamide N-methyltransferase (Homo sapiens) (P40261 whole entry, looked up): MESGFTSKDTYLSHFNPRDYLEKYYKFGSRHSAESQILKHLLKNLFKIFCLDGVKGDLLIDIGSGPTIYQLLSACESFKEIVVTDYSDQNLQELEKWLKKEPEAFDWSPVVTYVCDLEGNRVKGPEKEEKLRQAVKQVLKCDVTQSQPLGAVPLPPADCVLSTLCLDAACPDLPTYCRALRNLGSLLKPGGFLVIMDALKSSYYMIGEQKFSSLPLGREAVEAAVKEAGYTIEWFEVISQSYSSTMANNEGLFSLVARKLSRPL
Sequence of Cytochrome P450 2C9 (Homo sapiens) (P11712 whole entry, looked up): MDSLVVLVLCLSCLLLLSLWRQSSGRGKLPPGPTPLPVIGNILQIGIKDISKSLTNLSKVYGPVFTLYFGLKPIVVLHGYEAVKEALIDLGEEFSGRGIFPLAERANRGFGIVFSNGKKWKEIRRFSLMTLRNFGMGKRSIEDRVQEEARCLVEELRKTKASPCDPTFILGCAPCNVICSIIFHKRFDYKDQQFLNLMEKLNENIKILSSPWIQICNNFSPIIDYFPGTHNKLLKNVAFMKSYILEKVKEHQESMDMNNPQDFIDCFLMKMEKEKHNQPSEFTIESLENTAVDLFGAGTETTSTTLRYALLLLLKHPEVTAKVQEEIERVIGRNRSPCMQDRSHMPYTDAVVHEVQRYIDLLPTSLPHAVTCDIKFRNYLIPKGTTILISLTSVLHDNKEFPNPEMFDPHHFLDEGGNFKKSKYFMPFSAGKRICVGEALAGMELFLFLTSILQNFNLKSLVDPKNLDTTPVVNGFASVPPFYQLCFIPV
Sequence of Cytochrome P450 2D6 (Homo sapiens) (P10635 whole entry, looked up): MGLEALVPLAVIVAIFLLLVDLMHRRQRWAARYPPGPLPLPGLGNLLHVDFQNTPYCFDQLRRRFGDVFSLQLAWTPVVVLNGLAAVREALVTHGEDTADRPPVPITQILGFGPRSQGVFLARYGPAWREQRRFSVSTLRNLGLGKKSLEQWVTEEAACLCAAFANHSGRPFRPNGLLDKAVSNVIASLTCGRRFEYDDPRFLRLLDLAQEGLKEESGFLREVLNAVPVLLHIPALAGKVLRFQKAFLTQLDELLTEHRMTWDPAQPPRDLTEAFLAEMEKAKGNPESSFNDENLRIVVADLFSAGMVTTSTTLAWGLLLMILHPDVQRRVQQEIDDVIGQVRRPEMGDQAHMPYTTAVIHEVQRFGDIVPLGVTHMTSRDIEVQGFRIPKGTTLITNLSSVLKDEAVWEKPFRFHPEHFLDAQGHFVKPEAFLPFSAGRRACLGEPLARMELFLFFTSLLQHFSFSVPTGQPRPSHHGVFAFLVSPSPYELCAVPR
Sequence of Phenylethanolamine N-methyltransferase (Homo sapiens) (P11086 whole entry, looked up): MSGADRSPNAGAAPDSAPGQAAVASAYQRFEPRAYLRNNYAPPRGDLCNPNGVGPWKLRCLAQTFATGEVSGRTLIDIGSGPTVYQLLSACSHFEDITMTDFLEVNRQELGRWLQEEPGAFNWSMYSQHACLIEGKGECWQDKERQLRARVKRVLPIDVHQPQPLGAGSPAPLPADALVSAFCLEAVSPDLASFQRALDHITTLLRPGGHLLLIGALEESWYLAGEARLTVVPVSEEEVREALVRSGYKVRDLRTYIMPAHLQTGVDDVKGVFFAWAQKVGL

## C#CC1(O)CCC2C3CCC4=CC(=O)CCC4(C)C3CCC21C (stereo not drawn)
[1]
  Potency: inactive
[2]
  Potency: inactive
[3]
  activity change, negative = inhibition: -0.771%
[4]
  Potency: inactive
[5]
  Potency: inactive

## CCNC(=O)CC1N=C(c2ccc(Cl)cc2)c2cc(OC)ccc2-n2c(C)nnc21 (stereo not drawn)
[1]
  Potency: inactive
[3]
  activity change, negative = inhibition: -16.5%
[4]
  Potency: 9.34 µM (active) and inactive and 515 nM (active)
[5]
  Potency: 5.9 µM (active) and inactive and 409 nM (active)

## CC(C)NC(C)Cc1ccc(I)cc1 (stereo not drawn)
[1]
  Potency: inactive
[2]
  Potency: inactive
Papain (Carica papaya)
  Potency: inactive
[6]
  activity: 0.93%
[7]
  activity change, negative = inhibition: 2.72%
[8]
  activity: -9.49%
[9]
  activity: 2.34%

## Oc1ccc2c3c1O[C@H]1c4[nH]c5c(c4C[C@@]4(O)[C@@H](C2)N(CC2CC2)CC[C@]314)C[C@@]1(O)[C@H]2Cc3ccc(O)c4c3[C@@]1(CCN2CC1CC1)[C@H]5O4
[1]
  Potency: inactive
Papain (Carica papaya)
  Potency: inactive

## COc1ccc2c(c[n+](C)c3c4cc5c(cc4ccc23)OCO5)c1OC
[1]
  Potency: inactive
[3]
  activity change, negative = inhibition: -96.4%
Papain (Carica papaya)
  Potency: inactive
[4]
  Potency: inactive

## c1ccc2sc(C3(N4CCCCC4)CCCCC3)cc2c1
[1]
  Potency: inactive
Papain (Carica papaya)
  Potency: inactive

## O=C(Cc1ccc(Cl)c(Cl)c1)N1CCCCC1CN1CCCC1 (stereo not drawn)
[1]
  Potency: inactive
Papain (Carica papaya)
  Potency: inactive

## C[C@@H]1O[C@H](C[N+](C)(C)C)C[C@H]1O
[1]
  Potency: inactive
Papain (Carica papaya)
  Potency: inactive

## CCCC[N+]1(C)[C@H]2CC(OC(=O)[C@H](CO)c3ccccc3)C[C@H]1[C@H]1O[C@H]12 (stereo partly drawn)
[1]
  Potency: inactive
[2]
  Potency: inactive
[3]
  activity change, negative = inhibition: -13.1%
[4]
  Potency: inactive
[5]
  Potency: inactive

## O=C(O)Cc1cnc[nH]1
[1]
  Potency: inactive
Papain (Carica papaya)
  Potency: inactive

## CN[C@@H]1C[C@@H](c2ccc(Cl)c(Cl)c2)c2ccccc21
[1]
  Potency: inactive
Papain (Carica papaya)
  Potency: inactive

## O=C1C=CC[C@@H]2[C@H]3CCCN4CCC[C@@H](CN12)[C@@H]34
[1]
  Potency: inactive
[2]
  Potency: inactive
[3]
  Potency: inactive
[4]
  Potency: inactive
[5]
  Potency: inactive

## CCNC(=O)C[C@@H]1N=C(c2ccc(Cl)cc2)c2cc(OC)ccc2-n2c(C)nnc21
[1]
  Potency: inactive
[2]
  Potency: inactive
[4]
  Potency: 459 nM (active) and 590 nM (active)
[5]
  Potency: 459 nM (active) and 833 nM (active)

## COc1cc([C@@H]2c3cc4c(cc3[C@@H](O)C3COC(=O)C32)OCO4)cc(OC)c1O (stereo partly drawn)
[1]
  Potency: inactive
[2]
  Potency: inactive
[4]
  Potency: 0.417 µM (active)
[5]
  Potency: 0.372 µM (active)

## O=S(=O)(F)Cc1ccccc1
[1]
  Potency: inactive
[2]
  Potency: inactive
[3]
  activity change, negative = inhibition: -1.91%
[4]
  Potency: inactive
[5]
  Potency: inactive

## CCN1C[C@]2(OC(=O)c3ccccc3NC(C)=O)CC[C@H](OC)[C@@]34[C@H]5CC6[C@@H](OC)C[C@](O)(C(C[C@@H]23)[C@@H]14)[C@@]5(O)[C@@H]6OC
[1]
  Potency: inactive
[2]
  Potency: inactive
[3]
  activity change, negative = inhibition: 1.38%
[4]
  Potency: inactive
[5]
  Potency: inactive

## CC(C)[C@]12O[C@H]1[C@@H]1O[C@]13[C@]1(O[C@H]1C[C@H]1C4=C(CC[C@@]13C)C(=O)OC4)[C@@H]2O
[1]
  Potency: inactive
[3]
  activity change, negative = inhibition: -93.7%
[4]
  Potency: 18.3 nM (active) and 23.5 nM (active)
[5]
  Potency: 12.9 nM (active) and 18.6 nM (active)

## C[N+]1(C)C2CCC1CC(OC(=O)C(CO)c1ccccc1)C2 (stereo not drawn)
[1]
  Potency: inactive
Papain (Carica papaya)
  Potency: inactive

## O=S(=O)(CC1CS1)c1ccc(Oc2ccccc2)cc1 (stereo not drawn)
[1]
  Potency: inactive
[2]
  Potency: inactive
[3]
  Potency: inactive
[4]
  Potency: 8.33 µM (active)
[5]
  Potency: 5.25 µM (active)

## NC(=NCCC[C@H](N)C(=O)O)N[N+](=O)[O-]
[1]
  Potency: inactive
Papain (Carica papaya)
  Potency: inactive

## CCCCCC[C@H]1C(=O)O[C@H](C)[C@H](NC(=O)c2cccc(NC=O)c2O)C(=O)O[C@@H](C)[C@@H]1OC(=O)CC(C)C
[1]
  Potency: inactive
[3]
  activity change, negative = inhibition: -94.1%

## C/C=C(/C)C(=O)O[C@H]1C(C)=C2[C@H]([C@@H]1OC(=O)CCCCCCC)[C@@](C)(OC(C)=O)C[C@H](OC(=O)CCC)[C@@]1(O)[C@H]2OC(=O)[C@@]1(C)O
[1]
  Potency: inactive
[3]
  Potency: 22.4 µM (active)
[4]
  Potency: 5.8 nM (active) and 16.6 nM (active)

## O=C(Oc1ccc([N+](=O)[O-])cc1)N1CCC(C(O)(c2ccc3c(c2)OCO3)c2ccc3c(c2)OCO3)CC1
[1]
  Potency: inactive
[2]
  Potency: inactive
[3]
  activity change, negative = inhibition: -17.3%
[4]
  Potency: inactive
[5]
  Potency: inactive

## CN(C)NC(=O)CCC(=O)O
[1]
  Potency: inactive
[2]
  Potency: inactive
[3]
  activity change, negative = inhibition: -24.7%
[4]
  Potency: inactive
[5]
  Potency: inactive

## Cc1nccc2c1[nH]c1ccccc12
[1]
  Potency: inactive
Papain (Carica papaya)
  Potency: 28.2 µM (active)

## C[C@]12CCC3C(CC[C@H]4C[C@H](O)CC[C@]34C)C1CC[C@@H]2C(=O)CO (stereo partly drawn)
[1]
  Potency: inactive
Papain (Carica papaya)
  Potency: inactive

## NCc1cc(=O)[nH]o1
[1]
  Potency: inactive
Papain (Carica papaya)
  Potency: inactive

## Nc1ccc(N=Nc2ccccc2)cc1
[10]
  Potency: 41.1 µM (active)
[11]
  Potency: 9.2 µM (active)
[4]
  Potency: 6.11 µM (active)
[5]
  Potency: 6.86 µM (active)
